# M1 ag: human M1 muscarinic receptor agonism. CHO-K1 hM1, Fluo-8 calcium fluorescence, agonist mode; 0% DMSO, 100% acetylcholine EC100. activation, % at 3 µM. actives 0.33% (n = 360,000). AID 588814;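 active = activation above the run's mean compound activation plus 3 SD, cut at about 16% in these data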;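 note: peak over basal fluorescence ratio within a 140 s kinetic read after compound addition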
# Target sequence (P11229 whole entry, looked up): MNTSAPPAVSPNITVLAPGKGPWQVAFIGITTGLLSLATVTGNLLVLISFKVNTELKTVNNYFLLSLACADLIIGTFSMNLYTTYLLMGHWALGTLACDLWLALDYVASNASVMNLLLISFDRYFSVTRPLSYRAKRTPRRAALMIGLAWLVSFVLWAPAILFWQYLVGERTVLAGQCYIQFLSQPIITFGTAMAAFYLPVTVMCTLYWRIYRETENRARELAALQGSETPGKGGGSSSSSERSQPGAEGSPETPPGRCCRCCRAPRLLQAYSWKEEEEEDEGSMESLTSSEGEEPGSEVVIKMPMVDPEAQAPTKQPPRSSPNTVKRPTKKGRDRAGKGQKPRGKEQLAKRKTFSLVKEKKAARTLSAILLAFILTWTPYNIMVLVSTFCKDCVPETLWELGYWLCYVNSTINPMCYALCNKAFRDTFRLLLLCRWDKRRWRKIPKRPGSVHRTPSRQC
# CHO-K1 Ca PAM: counter-screen for M1 PAMs: effect in parental CHO-K1 cells. ATP EC20, Fluo-8 calcium fluorescence; 0% at ATP EC20, 100% at ATP max. activation, % at 3 µM. actives 0.02% (n = 360,000);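 active = activation above the run cutoff, the mean activation of all test compounds plus 3 SD, cut at about 40% in these data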;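 note: peak over basal fluorescence ratio in a 140 s read after ATP addition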
# M1 PAM: potentiates human M1 receptor response to acetylcholine; activation, % at 3 µM; CHO-K1 hM1, Fluo-8 calcium fluorescence, ACh EC20; 0% = ACh EC20, 100% = maximal ACh; P11229; AID 588819; actives 0.088% (n = 360,000); in the data active = activation above about 19%, passing the limit was not always enough
# CHO-K1 Ca antag: M1 antagonist counterscreen hit in parental CHO-K1 cells; actives 0.6% (n = 360,000); ATP-induced calcium, Fluo-8 fluorescence; inhibition, % at 3 µM;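 active = inhibition above a per-plate cutoff, the plate's mean sample inhibition plus 3 SD, cut at about 24% in these data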;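 note: 0% = DMSO plus EC80 ATP and 100% = DMSO alone without ATP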
# M1 antag: antagonists of human M1 muscarinic receptor | actives 1.3% (n = 360,000) | CHO-K1 hM1, Fluo-8 calcium fluorescence, ACh EC80 antagonist | P11229 | inhibition, % at 3 µM;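 active = percent inhibition above its own plate's cutoff, namely the mean of that plate's compound wells plus 3 SD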;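 note: peak over basal fluorescence ratio during 140 s after agonist addition; 0% = ACh EC80 plus DMSO and 100% = DMSO alone without agonist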
# CHO-K1 Ca ag: counter-screen for M1 agonists: effect in parental CHO-K1 cells; actives 0.48% (n = 360,000); Fluo-8 calcium fluorescence; scaled to maximal ATP response, vehicle zero; activation, % at 3 µM; in the data active = activation above about 15%;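 note: untransfected CHO-K1 host cells lacking M1 receptor as counterscreen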
# Starred values were filed as active, the others as inactive; / = no result given; ! = repeats disagree. Compounds with a hit are over-represented: about 2.3% of the library has one in this group of screens.
SMILES,M1 ag,CHO-K1 Ca PAM,M1 PAM,CHO-K1 Ca antag,M1 antag,CHO-K1 Ca ag
O=C(O)c1cn(Cc2ccccc2)c2ccccc2c1=O,82*,23,-11,-5,62*,1
CCOC(=O)c1ccc(CNC(=O)CCC(=O)O)cc1,-2,7,9,-7,-14,0
COc1ccc(CCNC(=O)c2cc3c(=O)n4ccccc4nc3n(Cc3ccco3)c2=N)cc1OC,-3,14,0,28*,0,3
Cc1cc(C)cc(C(O)c2ncc(-c3ccccc3Cl)[nH]2)c1 (stereo not drawn),-1,13,15,2,-12,2
COc1ccc(C(=O)NNC(=S)NC(=O)c2cc(-c3ccccc3)nc3ccccc23)cc1,3,6,5,-20,-23,30*
O=C(Nc1ccc(N2CCOCC2)cc1)c1csc([C@@H]2O[C@H](CO)[C@H](O)[C@H](O)[C@H]2O)n1,-3,-11,7,6,-10,0
CC(C)(C)NC(=O)NC(=O)CSc1ccc(S(=O)(=O)N2CCCCC2)cn1,-4,5,2,-7,2,3
CCN(CC)S(=O)(=O)c1ccc(NC(=O)c2cc(-c3cccs3)nc3ccccc23)cc1,-3,15,-7,1,16,2
CN1CCN(Cc2cn[nH]c2-c2ccc(F)cc2F)[C@@H](c2ccccc2)C1,46*,-3,-28,0,21*,0
CCC[N+]1(CC#CC(O)(c2ccccc2)C2CCCCC2)CCCCC1 (stereo not drawn),-7,-4,-28,1,99*,0
CCN(CC)C1CCN(C(=O)c2cc(COc3ccc(-n4cncn4)cc3)on2)C1 (stereo not drawn),15,6,-8,0,42*,0
CNC(=O)COC(=O)c1ccccc1Oc1ccccc1,-3,-7,-2,29*,5,0
CN(C(=O)N1CCN(S(=O)(=O)c2ccccc2)CC1)c1ccccc1,-3,16,3,1,-2,2
COc1ccc(CCN2C(=NC(=O)C(C)C)SC3CS(=O)(=O)CC32)cc1OC (stereo not drawn),-2,10,9,-3,-12,1
CCC1(c2ccc(F)cc2)NC(=O)N(CC(=O)Nc2cccnc2Cl)C1=O (stereo not drawn),17*,-28,6,-3,-5,9
CC(C)(C)N(CC#CCC(O)(c1ccccc1)c1ccccc1)CCO,-8,16,-14,-11,13,1
CCC(C)(C#CCN1CCCCC1)OC(C)=O (stereo not drawn),-13,4,-23,1,22,0
COc1ccc(Cc2c(C(C)(C)C)nc3c(C)cc(Br)cn23)c(C)c1,-10,10,0,25*,-3,0
CCCS(=O)(=O)NC(=O)C1(C)CCCN(C(=O)c2cc(OC)ccc2Br)C1 (stereo not drawn),0,13,11,-13,-17,0
CCCn1nc(C(=O)N(C)CC(=O)Nc2ccc(OCC)c(OCC)c2)c2ccccc2c1=O,-5,-7,10,4,-5,0
Cc1ccc(COn2c(-c3ccc(Cl)cc3Cl)nc3ncccc32)cc1,-6,11,-22,-16,35*,1
Cc1nc([N+](=O)[O-])c(SCC(N)=O)n1Cc1ccccc1,-11,13,1,-10,3,0
O=C(Nc1cccnc1)c1ccc2nc(-c3ccccc3)c(-c3ccccc3)nc2c1,-3,-2,2,12,19,17*
CC(C)N1CCC(=O)NC1=O,-2,12,8,-7,-8,-1
COc1cc(S(=O)(=O)N2CCN(C)CC2)c(OC)cc1Cl,-2,-7,12,24*,-2,0
SMILES,M1 ag,CHO-K1 Ca PAM,M1 PAM,CHO-K1 Ca antag,M1 antag,CHO-K1 Ca ag
COc1ccc(NC(=O)CCc2nnc3ccc(NCc4ccco4)nn23)cc1,-1,20,26*,-14,20,1
O=C(Nc1nc(OCC(F)(F)F)cnc1/C=C\c1ccccc1)c1ccccc1,-4,4,12,-10,-22,0
CCOC(=O)NC1(NC2CCCCC2)Oc2ccccc2O1,-8,21,5,-4,0,0
COc1cc(/C=C/C(=O)OCC(=O)N2c3ccccc3NC(=O)C2(C)C)cc(OC)c1OC,0,7,-13,-8,33*,9
COc1ccc(CCC(=O)OCC(=O)Nc2sccc2C(N)=O)cc1,2,-21,-19,34*,39*,16*
COc1ccc(CN2CCN(Cc3ccc(Br)cc3)CC2)c(OC)c1OC,-9,14,-6,-14,5,3
CCCC(=O)Nc1nnc(Cc2ccccc2)s1,-2,-7,-8,31*,14,0
c1ccc(Oc2cccc(OCCCn3cncn3)c2)cc1,6,6,21*,8,-26,0
COc1ccccc1N(C)S(=O)(=O)c1ccc(C(=O)N2CCCc3ccccc32)cc1,-3,5,-12,4,15,16*
CC1CN(C(=O)CCc2cc(C(C)(C)C)c(O)c(C(C)(C)C)c2)CC(C)O1 (stereo not drawn),-2,-6,-6,27*,18,3
Nc1ccc(S(=O)(=O)c2ccc(N)cc2)cc1,-2,-9,5,26*,-35,2
COCCn1c(SCc2ccc(C(=O)OC)o2)nc2ccccc2c1=O,-10,-7,-2,-2,-4,2
CCOC(=O)c1ccc2nc(NC(=O)C(C)C)sc2c1,-1,15,-8,2,12,0
CCc1nc(Cl)c(C#N)c2c1CCCC2,-10,32,9,-12,-2,0
COc1cc(C(=O)NCCOc2cc(C)ccc2C(C)C)cc(OC)c1OC,8,-3,-9,23,15,16*
COC(=O)N/N=C/c1cn(CCOc2ccc(OC)cc2)c2ccccc12,-2,7,-9,0,15,15*
CC(C)(C)C(=O)NC(=S)Nc1sc2c(c1C(N)=O)CCC2,-3,-13,3,4,2,0
Cc1nn(CC(=O)Nc2ccc(S(=O)(=O)N(C)C)cc2)c(C)c1[N+](=O)[O-],-7,11,-5,0,3,0
CCCc1cc(=O)[nH]c(SCC(=O)Nc2ncc(S(=O)(=O)c3ccc([N+](=O)[O-])cc3)s2)n1,-3,-11,-2,-2,-4,0
Cc1ccc(C(=O)N2N=C(CC(C)C)CC2(O)C(F)(F)F)o1 (stereo not drawn),-12,16,8,4,4,10
